Reference: PubChem BioAssay (Tox21)
Records with an inconclusive call do not appear. Active and inactive are the calls of the source. Unless noted, calls follow the shape of the dose curve; as a rule, active = well fitted curve in the direction sought with a large enough effect in the repeat runs; inconclusive = weak or mixed curves; inactive = no such curve, though single readings can be large; an effect the other way counts as inactive or inconclusive.

What was measured:
[1] = qHTS assay to identify small molecule agonists of the peroxisome proliferator-activated receptor delta (PPARd) signaling pathway - cell viability counter screen (AID 743211); also: nearly all actives have a fitted effect of over 55% in size
Summary of the method: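 HEK293H PPARd-bla, 3000 cells/well; 5 h preincubation 37C/5% CO2; cpd in DMSO, 17 h 37C; B/G FRET substrate 2 h RT; CellTiter-Glo 30 min RT, luminescence.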

[2] = molecular target: Peroxisome proliferator-activated receptor delta (Homo sapiens) (UniProt Q03181); assay: qHTS assay to identify small molecule agonists of the peroxisome proliferator-activated receptor delta (PPARd) signaling pathway (AID 743212; calls by dose curve)
Peroxisome proliferator-activated receptor delta (Homo sapiens), sequence (Q03181 whole entry, looked up): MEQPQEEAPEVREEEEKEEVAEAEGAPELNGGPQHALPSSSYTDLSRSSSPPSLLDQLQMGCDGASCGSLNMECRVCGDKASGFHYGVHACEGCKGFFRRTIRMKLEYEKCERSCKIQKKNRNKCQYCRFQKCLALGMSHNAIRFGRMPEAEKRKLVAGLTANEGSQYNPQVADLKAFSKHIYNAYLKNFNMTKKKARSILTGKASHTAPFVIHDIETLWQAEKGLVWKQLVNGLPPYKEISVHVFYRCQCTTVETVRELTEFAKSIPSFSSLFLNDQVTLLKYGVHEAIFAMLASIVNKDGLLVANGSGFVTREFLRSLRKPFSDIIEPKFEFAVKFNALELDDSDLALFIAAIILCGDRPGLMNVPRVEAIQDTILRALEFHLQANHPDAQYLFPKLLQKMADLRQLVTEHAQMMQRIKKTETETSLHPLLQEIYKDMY
Summary of the method: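 HEK293H UAS-bla reporter cells, human PPARd system; compounds delivered in DMSO after 5 h plating, then at 37 C. Beta-lactamase FRET read, 2 h RT substrate step.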

[3] = qHTS assay to identify small molecule antagonists of the peroxisome proliferator-activated receptor delta (PPARd) signaling pathway - cell viability counter screen (AID 743213); also: nearly all actives have a fitted effect of over 50% in size
Summary of the method: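 Agonist-stimulated (L165041, 300 nM final) HEK293H PPARd UAS-bla cells are exposed to compounds for 17 h at 37 C, and ATP-based luminescence (CellTiter-Glo) from the same wells reports cytotoxicity.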

[4] = qHTS assay to identify small molecule agonists of the farnesoid-X-receptor (FXR) signaling pathway - cell viability counter screen (AID 743218); also: nearly all actives have a fitted effect of over 45% in size
Summary of the method: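 FXR-UAS-bla HEK 293T cells, plated 5 h at 37 C, were exposed to compounds for 16 h at 37 C. CellTiter-Glo was then added to the same wells as the bla readout; luminescence read after 30 min at room temperature.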

[5] = qHTS assay to identify small molecule antagonists of the farnesoid-X-receptor (FXR) signaling pathway - cell viability counter screen (AID 743221; active = well fitted cell-killing curve with a large enough effect in the repeat runs, not every such curve was filed as active; also: nearly all actives have a fitted effect of over 50% in size)
Summary of the method: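 Luminescence from CellTiter-Glo measures cytotoxicity in GeneBLAzer FXR-UAS-bla HEK 293T cells. Cells were exposed to compounds with 50 uM chenodeoxycholic acid (final) for 16 h at 37 C, in wells also used for the reporter readout.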

[6] = molecular target: Vitamin D3 receptor (Homo sapiens) (UniProt P11473); assay: qHTS assay to identify small molecule agonists of the vitamin D receptor (VDR) signaling pathway (AID 743222; calls by dose curve)
Vitamin D3 receptor (Homo sapiens), sequence (P11473 whole entry, looked up): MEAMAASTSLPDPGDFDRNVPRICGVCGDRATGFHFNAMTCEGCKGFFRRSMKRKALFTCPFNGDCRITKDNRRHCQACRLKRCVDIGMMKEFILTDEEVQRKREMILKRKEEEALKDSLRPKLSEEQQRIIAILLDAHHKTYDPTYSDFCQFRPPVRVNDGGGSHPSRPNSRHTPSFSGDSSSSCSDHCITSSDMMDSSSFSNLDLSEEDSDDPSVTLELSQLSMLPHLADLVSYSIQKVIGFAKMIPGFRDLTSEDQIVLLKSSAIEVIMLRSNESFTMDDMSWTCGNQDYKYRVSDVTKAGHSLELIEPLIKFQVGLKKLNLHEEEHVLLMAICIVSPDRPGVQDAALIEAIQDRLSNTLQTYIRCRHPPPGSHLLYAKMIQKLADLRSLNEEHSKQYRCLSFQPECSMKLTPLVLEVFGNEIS
Summary of the method: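 VDR-bla cells were plated 4 h at 37C/5% CO2, then exposed to compounds in DMSO for 16 h. After LiveBLAzer B/G FRET substrate addition and 2 h at room temperature, beta-lactamase reporter fluorescence was read.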

[7] = molecular target: Vitamin D3 receptor (Homo sapiens) (UniProt P11473); assay: qHTS assay to identify small molecule antagonists of the vitamin D receptor (VDR) signaling pathway (AID 743223; active = well fitted inhibition curve with a large enough effect in the signal ratio in the repeat runs, not every such curve was filed as active; the % refers to the signal ratio)
Summary of the method: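 Antagonist mode uses 1alpha,25-dihydroxyvitamin D3 at 3 nM final as stimulus. VDR-bla cells receive compounds in DMSO, incubate 16 h at 37C, then a beta-lactamase FRET substrate for 2 h at room temperature before fluorescence measurement.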

[8] = qHTS assay to identify small molecule agonists of the vitamin D receptor (VDR) signaling pathway - cell viability counter screen (AID 743224); also: series mostly up to about 63 µM; nearly all actives have a fitted effect of over 50% in size
Summary of the method: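 VDR-bla cells were preincubated 4 h at 37C/5% CO2, then exposed to compounds for 16 h. After the 2 h room-temperature bla FRET read, CellTiter-Glo was added to the same wells and luminescence read after 30 min.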

[9] = qHTS assay to identify small molecule agonists of the NFkB signaling pathway (AID 1159509; active = well fitted curve in the direction sought with a large enough effect in the signal ratio in the repeat runs, not every such curve was filed as active; the % refers to the signal ratio; also: series mostly up to about 61 µM)
Summary of the method: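 After overnight attachment, reporter cells received test compounds, DMSO or positive controls and were incubated 5 hr at 37 C. FRET substrate was then added for 1.5 hr at room temperature before dual-emission fluorescence reading.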

[10] = qHTS assay to identify small molecule agonists of the NFkB signaling pathway - cell viability counter screen (AID 1159515; calls by dose curve; also: series mostly up to about 61 µM; nearly all actives have a fitted effect of over 55% in size)
Summary of the method: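 NFkB-bla ME-180 cells, 2,000/well, were plated overnight at 37 C, 5% CO2, then exposed to compounds in DMSO for 5 hr. After the bla FRET read, CellTiter-Glo was added to the same wells; luminescence was read after 30 min at room temperature.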

[11] = qHTS assay to identify small molecule agonists of the endoplasmic reticulum stress response signaling pathway (AID 1159516; active = well fitted activation curve with a large enough effect in the signal ratio in the repeat runs, not every such curve was filed as active; the % refers to the signal ratio)
Summary of the method: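 CellSensor ESRE-bla HeLa cells, carrying a beta-lactamase reporter driven by the ER stress response element, were plated overnight and exposed to compounds for 5 hr at 37 C. Reporter activity was read as FRET substrate fluorescence after 2 hr at room temperature.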

[12] = qHTS assay to identify small molecule agonists of the endoplasmic reticulum stress response signaling pathway - cell viability counter screen (AID 1159517; calls by dose curve; also: series mostly up to about 61 µM; nearly all actives have a fitted effect of over 50% in size)
Summary of the method: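 Cells, HeLa ESRE-bla; density, 1,500/well; dosing, 5 hr at 37 C, 5% CO2; readout, CellTiter-Glo luminescence after 30 min RT.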

[13] = qHTS assay to identify small molecule antagonists of the retinoid-related orphan receptor gamma (ROR-gamma) signaling pathway - cell viability counter screen (AID 1159520); also: nearly all actives have a fitted effect of over 50% in size
Summary of the method: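 Cytotoxicity was read from cellular ATP (CellTiter-Glo luminescence) after 16 hr at 37 C with 1 uM doxycycline induction. The inducer was added 2 hr after compound transfer to Tet-on ROR gamma CHO cells.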

[14] = molecular target: Nuclear receptor ROR-gamma (Homo sapiens) (UniProt P51449); assay: qHTS assay to identify small molecule antagonists of the retinoid-related orphan receptor gamma (ROR-gamma) signaling pathway (AID 1159521)
Summary of the method: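 CHO Tet-on RORγ, RORE-luc reporter. Cpd 2 h pre-incubation, then dox hyclate 1 uM final, 16 h, 37 C/5% CO2. ONE-Glo luminescence; decrease = antagonist.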

[15] = qHTS assay to identify small molecule agonists of the AP-1 signaling pathway - cell viability counter screen (AID 1159525; calls by dose curve; also: nearly all actives have a fitted effect of over 55% in size)
Summary of the method: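 Luminescent ATP readout (Cell Titer Glo, 30 min RT), normalised to DMSO and tetra n-octyl ammonium bromide controls. Cells were ME-180 AP-1-bla in 0.5% dialyzed FBS Opti-MEM, with a 5 h, 37 °C compound exposure.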

[16] = qHTS assay to identify small molecule agonists of the AP-1 signaling pathway (AID 1159526; calls by dose curve)
[17] = molecular target: Peroxisome proliferator-activated receptor delta (Homo sapiens) (UniProt Q03181); assay: qHTS assay to identify small molecule antagonists of the peroxisome proliferator-activated receptor delta (PPARd) signaling pathway (AID 743215; active = well fitted inhibition curve with a large enough effect in the signal ratio in the repeat runs, not every such curve was filed as active; the % refers to the signal ratio; also: series mostly up to about 62 µM)
Summary of the method: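 PPARd UAS-bla HEK293H cells were pre-incubated 5 h at 37 C, then given test compounds in DMSO plus agonist L165041 (300 nM final). After 17 h at 37 C, beta-lactamase FRET substrate was added; fluorescence read after 2 h at room temperature.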

[18] = molecular target: Bile acid receptor (Homo sapiens) (UniProt Q96RI1); assay: qHTS assay to identify small molecule agonists of the farnesoid-X-receptor (FXR) signaling pathway (AID 743220; active = well fitted activation curve with a large enough effect in the signal ratio in the repeat runs, not every such curve was filed as active; the % refers to the signal ratio)
Bile acid receptor (Homo sapiens), sequence (Q96RI1 whole entry, looked up): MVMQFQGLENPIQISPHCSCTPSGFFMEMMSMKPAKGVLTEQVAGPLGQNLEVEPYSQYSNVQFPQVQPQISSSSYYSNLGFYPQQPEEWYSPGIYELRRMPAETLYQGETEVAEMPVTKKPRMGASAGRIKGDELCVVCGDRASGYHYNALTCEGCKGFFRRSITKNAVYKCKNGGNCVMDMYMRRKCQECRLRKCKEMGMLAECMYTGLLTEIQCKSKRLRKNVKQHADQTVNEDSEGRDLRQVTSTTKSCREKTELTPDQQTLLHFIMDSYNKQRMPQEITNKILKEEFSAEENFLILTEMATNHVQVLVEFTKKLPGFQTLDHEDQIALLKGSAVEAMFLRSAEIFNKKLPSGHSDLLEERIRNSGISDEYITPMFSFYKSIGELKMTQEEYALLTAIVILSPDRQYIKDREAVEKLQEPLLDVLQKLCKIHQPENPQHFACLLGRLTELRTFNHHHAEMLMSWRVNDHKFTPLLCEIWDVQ
Summary of the method: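 Beta-lactamase reporter under UAS control in GeneBLAzer FXR HEK 293T cells (5000/well) measured with LiveBLAzer FRET substrate after 2 h at room temperature. Compound exposure lasted 16 h at 37C.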

[19] = qHTS assay to identify small molecule antagonists of the vitamin D receptor (VDR) signaling pathway - cell viability counter screen (AID 743225); also: nearly all actives have a fitted effect of over 50% in size
Summary of the method: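 Read-out: CellTiter-Glo luminescence measured 30 min after reagent addition at room temperature. Cells were VDR-bla HEK 293T exposed 16 h at 37C, 5% CO2, to compound with 3 nM final calcitriol agonist.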

Measured: Potency

CC12CC1(C)C(=O)N(c1cc(Cl)cc(Cl)c1)C2=O (configuration not stated)
inactive: [1] | [2] | [3] | [4] | [5] | [6] | [7] | [8] | [9] | [10] | [11] | [12] | [13] | [14] | [15] | [16]

Nc1ncc([N+](=O)[O-])s1
inactive: [2] | [3] | [17] | [4] | [18] | [5] | [6] | [7] | [8] | [9] | [10] | [11] | [12] | [13] | [14] | [15] | [16]

CCOc1ccc(N)cc1
inactive: [2] | [3] | [17] | [4] | [18] | [5] | [6] | [7] | [8] | [9] | [10] | [11] | [12] | [13] | [14] | [15] | [16]

CNC(=O)O/N=C/C(C)(C)S(C)(=O)=O
inactive: [1] | [3] | [4] | [5] | [8] | [19] | [9] | [10] | [11] | [12] | [13] | [14] | [15] | [16]

C=CC(=O)OCCCCCC(C)C
inactive: [2] | [3] | [17] | [4] | [18] | [5] | [6] | [7] | [8] | [19] | [9] | [10] | [11] | [12] | [13] | [14] | [15] | [16]

C/C=C/c1ccc2c(c1)OCO2
inactive: [1] | [3] | [4] | [5] | [6] | [7] | [8] | [19] | [9] | [10] | [11] | [12] | [13] | [14] | [15] | [16]

N#Cc1ccccn1
inactive: [1] | [3] | [4] | [5] | [8] | [19] | [9] | [10] | [11] | [12] | [13] | [14] | [15] | [16]

OCc1ccco1
inactive: [2] | [3] | [17] | [4] | [18] | [5] | [6] | [7] | [8] | [9] | [10] | [11] | [12] | [13] | [14] | [15] | [16]

COC(C)(C)CCCC(C)C/C=C/C(C)=C/C(=O)OC(C)C (configuration not stated)
inactive: [1] | [3] | [4] | [5] | [8] | [9] | [10] | [11] | [12] | [13] | [14] | [15] | [16]

FC(F)(F)c1ccc(Cl)cc1
inactive: [2] | [3] | [17] | [4] | [18] | [5] | [6] | [7] | [8] | [9] | [10] | [11] | [12] | [13] | [14] | [15] | [16]

Nc1cc(Cl)cc(Cl)c1
inactive: [2] | [3] | [17] | [4] | [18] | [5] | [6] | [7] | [8] | [19] | [9] | [10] | [11] | [12] | [13] | [14] | [15] | [16]

Nc1ccc(N)cc1
inactive: [1] | [3] | [4] | [18] | [5] | [6] | [7] | [8] | [19] | [9] | [10] | [11] | [12] | [13] | [14] | [15] | [16]

Clc1cnc(Oc2ccc(Oc3ncc(Cl)cc3Cl)cc2)c(Cl)c1
inactive: [1] | [2] | [3] | [17] | [18] | [5] | [6] | [7] | [8] | [9] | [10] | [11] | [12] | [13] | [14] | [15] | [16]

OCCCCO
inactive: [1] | [3] | [4] | [18] | [5] | [6] | [7] | [8] | [9] | [10] | [11] | [12] | [13] | [14] | [15] | [16]

ClCCOCCCl
inactive: [2] | [3] | [17] | [4] | [18] | [5] | [8] | [9] | [10] | [11] | [12] | [13] | [14] | [15] | [16]
